This note sets out measurements from PubChem BioAssay (NCATS).

Molecules are shown by their SMILES. Values joined by “and” are separate entries in the source; they are usually repeats but may differ in a detail not shown here. Identical values can stand only once. Inconclusive results are not listed. Active and inactive are the calls of the source. Unless noted, calls follow the shape of the dose curve; as a rule, active = well fitted curve in the direction sought with a large enough effect; inconclusive = small, poorly fitted or top-dose-only effect, or another doubt; inactive = no such curve, though single readings can be large; an effect the other way counts as inactive or inconclusive.

Experiment [1] is described as follows: qHTS Assay for Identifying Gametocytocidal Compounds (AID 743244). Also: potency is read from the fitted curve at half-maximal effect.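 As to max response: % is scaled to controls: 0 for no effect and ±100 for the full control effect; actives lower the fluorescent signal which means gametocytes are killed.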 Particulars: P. falciparum 3D7 stage III-V gametocytes, alamarBlue, 72 h; max response: stronger effect = lower value. The method in brief: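 Compounds are pinned into medium, gametocytes (stage III–V, 3D7, 20,000 cells/well) added, and plates held 72 h at 37 °C in 5% CO2. AlamarBlue follows for 24 h before fluorescence reading.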

Experiment [2] in a line: qHTS assay for small molecule agonists of the antioxidant response element (ARE) signaling pathway measured by Nrf2-dependant transcriptional activity - cell viability counter screen (AID 720653; active = well fitted curve in the direction sought with a large enough effect in the repeat runs; an effect the other way counts as inactive or inconclusive; also: % is scaled to controls: 0 for no effect and ±100 for the full control effect). The conditions noted are these: ARE-bla HepG2 viability, CellTiter-Glo ATP luminescence, 16 h; max response: stronger effect = lower value. The method in brief:
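ARE-bla HepG2 cells (2,000/well) rested 5 hrs at 37C/5% CO2, then exposed to compounds in DMSO for 16 hrs. Viability was read in the same wells as intracellular ATP by luminescence, 30 min at room temperature after reagent addition.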

Experiment [3] is described as follows: qHTS assay for small molecule antagonists of the retinoid-related orphan receptor gamma (ROR-gamma) signaling pathway - cell viability counter screen (AID 720652; active = well fitted curve in the direction sought with a large enough effect in the repeat runs; an effect the other way counts as inactive or inconclusive;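 also: potency is read from the fitted curve at half-maximal effect; compound exposure lasted 16 hr before ATP read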). The method in brief: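 Steps: seed CHO cells bearing TET-inducible ROR and ROR response element-luciferase; rest 5 hr at 37 C; add compound, then doxycycline; incubate 16 hr; add CellTiter-Glo and read luminescence as ATP-based viability.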
Background: Quantitative high-throughput screening tests each substance at several concentrations.

Experiment [4] in a line: qHTS assay for cell viability of HEK293 cells (AID 743288). Also: % is scaled to controls: 0 for no effect and ±100 for the full control effect; nearly all actives have a fitted effect of over 50% in size. Particulars: ATP luminescence (CellTiter-Glo), 18 h; max response: stronger effect = lower value. In a few lines: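 Quantitative high-throughput screen: compounds were pinned onto parental HEK293 cells (2,000 per well) after a minimum 5 h settling at 37 C, incubated 18 h at 37 C, and intracellular ATP measured by luciferase luminescence.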

Experiment [5] in a line: qHTS assay for cell viability of the p53RE-bla HCT-116 cell line (AID 743292). Also: potency is read from the fitted curve at half-maximal effect; nearly all actives have a fitted effect of over 55% in size. In a few lines: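 ATP-based luminescent viability (CellTiter-Glo, 30 min RT) after 16 h compound treatment at 37 C of p53RE-bla HCT-116 cells, seeded at 4,000 cells/well and rested 5 h before dosing.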
Experiment [6] is described as follows: qHTS profiling of the MIPE4 collection as inhibitors of Plasmodium falciparum (3D7) proliferation (AID 743344; call rule not given here;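 also: scaled between DMSO vehicle wells and 0.29 µM artemisinin as full inhibition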). The conditions noted are these: P. falciparum 3D7 in erythrocytes, SYBR Green DNA fluorescence, 72 h; at 28.5 µM (top of the series) unless noted. The method in brief: (§1)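 Parasite DNA was quantified by SYBR Green I fluorescence (ex 485, em 535 nm) after overnight lysis in saponin/Triton buffer at room temperature. Cultures at 0.3% parasitemia and 2.5% hematocrit were first exposed to compound for 72 h at 37 C; signals were normalised to artemisinin (0.29 uM) and vehicle wells.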

A short description of experiment [7]: qHTS profiling of the MIPE4 collection as inhibitors of Plasmodium falciparum (DD2) proliferation (AID 743345; call rule not given here). Particulars: P. falciparum Dd2 in erythrocytes, SYBR Green DNA, 72 h; at 28.5 µM (top of the series) unless noted. The method in brief:
as §1

Experiment [8] in a line: qHTS profiling of the MIPE4 collection as inhibitors of Plasmodium falciparum (DD2) proliferation (Rep 2) (AID 743346; call rule not given here). The conditions noted are these: P. falciparum Dd2 in erythrocytes, SYBR Green DNA, 72 h; at 28.5 µM (top of the series) unless noted. The method in brief:
as §1

A short description of experiment [9]: qHTS profiling of the MIPE4 collection as inhibitors of Plasmodium falciparum (HB3) proliferation (AID 743347; call rule not given here;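 also: plate controls were DMSO vehicle wells for no effect and artemisinin wells for full effect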). Particulars: P. falciparum HB3 in erythrocytes, SYBR Green DNA, 72 h; at 28.5 µM (top of the series) unless noted. The method in brief:
as §1

Regarding `O=C(NC(O)C(Cl)(Cl)Cl)NC(O)C(Cl)(Cl)Cl` (stereo not given), the max response in [1] is -4.63% (inactive).
As to `NC(=Nc1ccccc1)Nc1ccccc1`, the max response in experiment [2] is 3.18% (inactive).
For `CCN(CC)CCN1C(=O)CN=C(c2ccccc2F)c2cc(Cl)ccc21`, the max response in experiment [1] is 9.52% (inactive).
The same measure, in the same setting: the result for `O=C(O)c1ccc2[nH]cc(CCCCN3CC=C(c4ccccc4)CC3)c2c1` reads -6.11% (inactive); that for `Cc1ccc2c(n1)Oc1ccc(C(C)C(=O)OCC(=O)N(C)C)cc1C2` (stereo not given), 42.6% (inactive) and 2.17% (inactive); that for `NP(N)(=O)NC(=O)c1ccc(F)cc1`, -2.45% (inactive).
For `CC(=O)Nc1cc([As](=O)(O)O)ccc1O`, the max response in [1] was 0.387% (inactive).
On the same count and under the same terms, the result for `N[C@@H](Cc1ccc(Oc2cc(I)c(O)c(I)c2)c(I)c1)C(=O)O` reads -7.97% (inactive).
On to `OCCN1CCN(CCCN2c3ccccc3Sc3ccc(C(F)(F)F)cc32)CC1`, for which the Potency in experiment [1] is 11.2 µM (active).
Regarding `CN1C(=S)CN=C(c2ccccc2)c2cc(Cl)ccc21`, the max response in [1] was -6.22% (inactive).
Same read-out and setting: the result for `FC(F)(F)c1cccc(C2=CCN(CCc3ccc4ccccc4c3)CC2)c1` reads 11.8% (inactive); that for `C=C1C[C@@H]2[C@H](CC[C@]3(C)C(=O)CC[C@@H]23)[C@@]2(C)C=CC(=O)C=C12`, -0.643% (inactive).
Still for that read-out and setting: the result for `CC1OC(C)OC(C)O1` (stereo not given) reads -0.681% (inactive) and 11.3% (inactive).
In the case of `Clc1cccc(N2CCNCC2)c1`, the max response in experiment [1] is 0.639% (inactive).
Still for that read-out and setting: the result for `C=CCN1CC[C@]23c4c5ccc(O)c4O[C@H]2C(=O)CC[C@@]3(O)[C@H]1C5` reads 6.99% (inactive) and 10.2% (inactive); that for `Cc1ccc(-c2nc3ccc(C)cn3c2CC(=O)N(C)C)cc1`, 7.35% (inactive).
Same read-out and setting: the value for `CC(C)(N)Cc1ccc(Cl)cc1` was 12.2% (inactive).
Same read-out and setting: the value for `CC(C)(C)NCC(O)c1cc(Cl)c(N)c(Cl)c1` (stereo not given) was -5.19% (inactive).
As to `Clc1ccc(CCC(Cn2ccnc2)Sc2c(Cl)cccc2Cl)cc1` (stereo not given), in experiment [1], the Potency is 7.94 µM (active).
For `CC(=O)Oc1ccccc1C(=O)Nc1ncc([N+](=O)[O-])s1`, in experiment [3], the Potency is 5.96 µM (active). For the same compound, the max response in experiment [1] is 33.5% (inactive).
Take `C=C1CC[C@@]2(O)[C@H]3Cc4ccc(O)c5c4[C@@]2(CCN3CC2CC2)[C@H]1O5`: the max response in experiment [1] is 7.59% (inactive).
As for `CCN(CC)C(=O)N[C@@H]1C=C2c3cccc4[nH]cc(c34)C[C@@H]2N(C)C1`, the Potency in experiment [1] was 20 µM (active).
In the case of `CCOC(=O)C1(c2ccccc2)CCN(CCC(C#N)(c2ccccc2)c2ccccc2)CC1`, in experiment [1], the max response was 18.9% (inactive) and -7.07% (inactive).
Same read-out and setting: the value for `CCC(COC(=O)c1cc(OC)c(OC)c(OC)c1)(c1ccccc1)N(C)C` (stereo not given) was 10.7% (inactive); that for `CC[N+](CC)(CC)CC` was -4.6% (inactive) and 7.33% (inactive).
As to `Cc1ccc2c(c1)C1CN(C)CCC1N2` (stereo not given), the max response in experiment [1] is -7.38% (inactive).
Still for that read-out and setting: the result for `CCN(C(C)=O)c1cccc(-c2ccnc3c(C#N)cnn23)c1` reads 4.87% (inactive); that for `C[C@]12CC[C@H]3[C@@H](CCC4=CC(=O)CC[C@@H]43)[C@@H]1CC[C@@H]2OC(=O)CCc1ccccc1`, 0.188% (inactive).
Still for that read-out and setting: the result for `CCN(CC)CCOC(=O)C(O)(c1ccccc1)c1ccccc1` reads -7.9% (inactive).
Regarding `C[C@]12C/C(=C/O)C(=O)C[C@@H]1CC[C@@H]1[C@@H]2CC[C@@]2(C)[C@H]1CC[C@]2(C)O`, the max response in experiment [2] is 3.17% (inactive) and 10.2% (inactive); in experiment [1], 18.9% (inactive); in experiment [4], -10.8% (inactive) and -7.35% (inactive). In addition, the Potency in [5] is 50.1 µM (active).
As to `CCC(C(N)=O)N1CCCC1=O` (stereo not given), the max response in experiment [1] is -7.9% (inactive).
The same measure, in the same setting: the result for `CC1NCCOC1c1ccccc1` (stereo not given) reads 1.41% (inactive).
Turning to `CN(C)C(=O)C(CCN1CCC(O)(c2ccc(Cl)cc2)CC1)(c1ccccc1)c1ccccc1`, the Potency in experiment [1] is 11.2 µM (active) and 1.26 µM (active).
As to `CC(C)=CC1C(C(=O)OCc2cccc(Oc3ccccc3)c2)C1(C)C` (stereo not given), in experiment [1], the max response is 5.27% (inactive).
On to `O=P1(NCCCl)OCCCN1CCCl` (stereo not given), for which the max response in experiment [1] was 4.6% (inactive). The compound also showed a parasite growth, % of DMSO control in experiment [6] of 62.8%. In addition, in experiment [7], the parasite growth remaining, % of DMSO control (lower = more inhibition) was determined as 97.2%. Moreover, the parasite growth, % of control (lower = inhibition) in experiment [8] is 110%. The growth, % of control in experiment [9] turned out to be 107%.
Take `CO[C@]12CC[C@@]3(C[C@@H]1[C@](C)(O)C(C)(C)C)[C@@H]1Cc4ccc(O)c5c4[C@@]3(CCN1CC1CC1)[C@H]2O5`: the parasite growth, % of DMSO control in experiment [6] turned out to be 5.19% [at 57.2 µM]. The compound also yielded a parasite growth remaining, % of DMSO control (lower = more inhibition) in experiment [7] of 6.03% [at 57.2 µM]. In experiment [8], the parasite growth, % of control (lower = inhibition) is 19.3% [at 57.2 µM]. The growth, % of control in [9] turned out to be 7.07% [at 57.2 µM].
Turning to `OC(Cn1cncn1)(Cn1cncn1)c1ccc(F)cc1F`, the parasite growth, % of DMSO control in experiment [6] stood at 95.6%. For the same compound, in [8], the parasite growth, % of control (lower = inhibition) came out at 88.1%. Further, the growth, % of control in experiment [9] was 103%.
